The record followed here is PubChem BioAssay (NCATS).

Experiment [1] concerns the target Cytochrome P450 2C9 (Homo sapiens) (UniProt P11712). Kind of experiment: Cytochrome P450 family 2 subfamily C member 9 (CYP2C9) small molecule antagonists: luciferase biochemical (cell-free) qHTS assay (AID 1645842; active means well fitted curve in the direction sought with a large enough effect in the repeat runs; an effect the other way counts as inactive or inconclusive; further: nearly all actives have a fitted effect of over 55% in size). The essentials:
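P450-Glo CYP2C9 system: proluciferin substrate with enzyme in mix containing 0.4% BSA, 10 min at room temperature, then NADPH regeneration solution added and incubated 1 h at 37C. Detection reagent stopped reaction; luminescence read after 20 min as RLU.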

The nature of experiment [2]: Primary qHTS for inhibitors of nuclear receptor binding SET domain protein 2 (NSD2) in an isogenic RCH-ACV NSD2 p.E1099K mutant (9B) (AID 1645876). Further: nearly all actives have a fitted effect of over 70% in size.
Experiment [3] can be described thus: Primary qHTS for inhibitors of nuclear receptor binding SET domain protein 2 (NSD2) in an RCH-ACV wild type WT cells (2C) (AID 1645877). Further: nearly all actives have a fitted effect of over 70% in size.

Structures are written as SMILES. Records with an inconclusive call do not appear. Activity calls are given as the source filed them. Unless noted, the call rests on the fitted dose curve; in most records, active means well fitted curve in the direction sought with a large enough effect; inconclusive means small, poorly fitted or top-dose-only effect, or another doubt; inactive means no such curve, though single readings can be large; an effect the other way counts as inactive or inconclusive.
Potency means the concentration at half of the fitted maximal effect.

Chain of Cytochrome P450 2C9 (Homo sapiens) (P11712 whole entry, looked up): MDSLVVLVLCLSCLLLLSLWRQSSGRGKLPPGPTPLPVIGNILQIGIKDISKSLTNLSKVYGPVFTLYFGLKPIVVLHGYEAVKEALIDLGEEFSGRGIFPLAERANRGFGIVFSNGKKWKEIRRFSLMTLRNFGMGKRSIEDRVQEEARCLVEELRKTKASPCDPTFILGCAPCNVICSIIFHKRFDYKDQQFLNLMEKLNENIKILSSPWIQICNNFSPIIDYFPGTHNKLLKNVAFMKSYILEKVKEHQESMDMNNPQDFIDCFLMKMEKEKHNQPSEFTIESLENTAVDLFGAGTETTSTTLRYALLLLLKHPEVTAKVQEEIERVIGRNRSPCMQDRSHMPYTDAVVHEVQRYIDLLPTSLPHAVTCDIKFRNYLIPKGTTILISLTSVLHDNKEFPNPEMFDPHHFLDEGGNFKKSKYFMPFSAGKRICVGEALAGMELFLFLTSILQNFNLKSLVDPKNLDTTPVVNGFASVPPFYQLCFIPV

In the case of `CNS(=O)(=O)c1ccccc1Nc1nc(Nc2ccc(N3CCN(C)CC3)cc2OC)ncc1Br`, the Potency result in experiment [1] was “inactive”. Also, the values for the Potency in experiment [2] and in experiment [3] were 0.649 µM (active) and 0.728 µM (active), respectively.
On to `CCN(Cc1ccccc1)C(=O)Cn1c(=O)n(C)c2cnc(-c3ccccc3)nc21`, for which, in experiment [1], the Potency was 19 µM (active). In addition, the Potency entry in experiment [2] and in experiment [3] was “inactive” in each case.
`O=C(NC1CCN(CCCCC2(C(=O)NCC(F)(F)F)c3ccccc3-c3ccccc32)CC1)c1ccccc1-c1ccc(C(F)(F)F)cc1`: the Potency is 15.1 µM (active) in experiment [1], 2.9 µM (active) in experiment [2] and 2.9 µM (active) in experiment [3].
Regarding `CN(C)CCN(Cc1ccc(-c2ccc(CNCCc3ccccc3)cc2)cc1)C(=O)CCC1CCCC1`, the Potency in experiment [1] was 19 µM (active); in experiment [2], 2.58 µM (active); in experiment [3] it was 2.3 µM (active).
In the case of `COc1cc(CN(CCN)C(=O)c2cccs2)ccc1OCc1ccccc1`, the Potency in experiment [1] is 10.7 µM (active); in experiment [2], 18.3 µM (active); in experiment [3] it was 20.5 µM (active).
As to `Cc1onc(-c2ccccc2)c1C(=O)N1CCN(c2ccc([N+](=O)[O-])cc2Cl)CC1`, the Potency in experiment [1] is 9.52 µM (active). For the same compound, the Potency result in experiment [2] and in experiment [3] was “inactive” each time.
Turning to `NC(=O)N1CCC(CC(=O)N2CCC(C3c4ncc(Br)cc4CCc4cc(Cl)cc(Br)c43)CC2)CC1` (centres undefined), the values for the Potency in experiment [1], in experiment [2] and in experiment [3] were 12 µM (active), 7.28 µM (active) and 6.49 µM (active), respectively.
With `c1cc(NCCc2c[nH]c3ccccc23)cc(Nc2ccncc2)c1`, the Potency in experiment [1] is 0.674 µM (active); in experiment [2], 7.28 µM (active); in experiment [3] it was 3.25 µM (active).
